Cycloheximide cs = affects cycloheximide protein synthesis inhibition readout, counter-screen; cell reporter, cycloheximide protein synthesis inhibition counterscreen; actives 12% (n = 300,000); max response, %; in the data active means max response mostly above about 13%, no sharp cut-off; inactive means mostly below about 14%; further: read at 38.3 µM for the half of the compounds with a filed dose; 0% is about no effect
NS1 function inh = influenza NS1 inhibition. Potency, µM (titrated, usually from 46.1 µM), inactives show at the top dose activity, positive = more growth. actives 0.4% (n = 270,000); calls by dose curve; further: potency means the concentration at half of the fitted maximal effect; actives are rising curves; nearly all actives have a fitted effect of over 50% in size
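A cell-based growth assay was used: compounds that relieve NS1-induced slow growth of budding yeast raise OD600. Assay medium was yeast nitrogen base with ammonium sulphate and -URA supplement, pH 6.0, with 2% galactose.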
Shiga inhibitor = Shiga toxin inhibition | inhibition, % at 38.7 µM | actives 9.2% (n = 290,000) | Vero cells, Shiga toxin protein synthesis inhibition reporter; in the data active means inhibition mostly above about 28%, no sharp cut-off; inactive means mostly below about 43%; further: 0% is about no effect
Pf growth 96h = inhibits malaria parasite growth, 96 h; actives 6.9% (n = 320,000); P. falciparum luciferase reporter growth, 96 h; Potency, µM (series often up to 28.7 µM), for inactives: at the highest dose activity change, negative = inhibition, hits mostly inhibitors; AID 504834; further: potency means the concentration at half of the fitted maximal effect; on the % scale 0 is the no-effect control and ±100 the full control effect
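96 h incubation, 37 C, 5% CO2, of luciferase-reporter P. falciparum-infected RBCs (2% hematocrit, 0.05% parasitemia final) with test compounds; endpoint luminescence.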
Pf growth 48h = P. falciparum growth inhibition at 48 hours (one generation); actives 5.9% (n = 310,000); P. falciparum luciferase growth in erythrocytes, 48 h; Potency, µM (series often up to 28.7 µM), for the others: top-dose activity change, negative = inhibition, usual class: inhibitors; AID 504832; further: potency means the concentration at half of the fitted maximal effect; on the % scale 0 is the no-effect control and ±100 the full control effect
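In quantitative HTS format, infected erythrocytes bearing luciferase-reporter parasites were treated for a single generation at 37 C. Luminescence after adding detection reagent served as the growth measure.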
* marks the source's active call; other numbers are inactive results; ? = inconclusive; · = no result given; [ ] = dose if it differs, or a comment. Sampled rows, rich in hits. Any-hit rate of the full collection: about 21%. Unless noted, the call rests on the fitted dose curve; in most records, active means well fitted inhibition curve with a large enough effect; inconclusive means small, poorly fitted or top-dose-only effect, or another doubt; inactive means no such curve, though single readings can be large or run the other way.

SMILES | Cycloheximide cs | NS1 function inh | Shiga inhibitor | Pf growth 96h | Pf growth 48h
CCn1cc(S(=O)(=O)NCCc2ccc(F)cc2)cn1 | 11 | -6% | -14 | 6% | 21%
C[C@@H](CC#N)CN1CC[C@H](C(C)(C)C)CCC1=O | 1 | 9% | -1 | 55% | 23%
CN(Cc1cnn(Cc2ccccc2)c1)C(=O)c1cccc(S(=O)(=O)N2CCOCC2)c1 | · | · | · | ? | -7%
CC(=O)Nc1ccc(/C=N/Nc2nc3ccccc3s2)cc1 | 54* | 3% | 72* | 422% | 51%
COc1ccc2ccc(=O)oc2c1 | -1 | 6% | -22 | -2% | 7%
NS(=O)(=O)c1cc(C(=O)OCC(=O)Nc2ccc(N3CCCCC3)cc2)ccc1Cl | 13* | -1% | 7 | 43% | 43%
COc1ccc(CNC(=O)c2cccs2)cc1 | 4 | -16% | 23 | · | -5%
Cc1ccc(NC(=S)NCCC2=CCCCC2)cc1 | 34* | · | 89* | ? | -26%
Cc1onc(-c2ccccc2)c1C(=O)N1CCN(c2ncccn2)CC1 | -4 | 4% | -1 | ? | 0%
Cc1cc[n+]2cc(-c3cccc([N+](=O)[O-])c3)c(-c3cccc([N+](=O)[O-])c3)cc2c1 | -4 | 10% | 9 | 0.15µM* | 0.83µM*
Cc1ccc2nc(NCCCN3CCOCC3)c(C=NCCCN3CCOCC3)c(=O)n2c1 | 9.9* | -3% | 25 | -3% | 5%
CCS(=O)(=O)N1N=C(c2cccs2)CC1c1cc2cc(C)ccc2nc1Cl (stereo not given) | 32* | 17% | 58 | ? | ?
O=C(COc1ccc(C(=S)N2CCCC2)cc1)Nc1ccc(F)cc1 | 8 | -11% | 23 | 10µM* | -22%
CCOc1cccc(CN2CCC(n3nccc3NC(=O)C3CC3)CC2)c1O | 3 | -3% | -11 | ? | -13%
O=C(Nc1cccnc1)c1ccco1 | 1 | -10% | 40 | 38% | ·
[O-]/C(=C(\C(=S)Nc1ccc(SC(F)F)cc1)[n+]1ccccc1)c1cc(Cl)ccc1Cl | 20 | · | 40 | -11% | -14%
C/C=C(/C)C(=O)OC1c2c(ccc3ccc(=O)oc23)OC(C)(C)C1OC(=O)/C(C)=C\C (stereo not given) | -4 | 2% | -7 | 1.5µM* | ?
CC1(C)CC(=O)c2cc(OCC(=O)NCc3cccnc3)ccc2O1 | -3 | 5% | -3 | 13µM* | 0%
CCCCCCCCCCCCCCCCn1cc[n+](CC(C)=O)c1 | -3 | · | -10 | 21% | 3%
CC(C)N(C(=S)Nc1cccc(C(F)(F)F)c1)C(C)c1ccccn1 (stereo not given) | 15 | · | 16 | 18% | ?
COc1ccc(-c2csc(N3CCN(C(=O)c4ccco4)CC3)n2)cc1 | 4 | ? | 33 | -7% | ·
CCC(=O)Nc1ccc2c(c1)Cc1cc(NC(=O)CC)ccc1-2 | -3 | 7% | -9 | 0% | 8%
Cc1ccccc1NC(=S)N1CCC(NC(=O)c2ccco2)CC1 | 4 | · | -7 | 3.3µM* | 9%
CN1C(=O)/C(=C2\SC(N)=NC2=O)c2ccccc21 | 0 | 3% | -2 | -15% | ·
O=C(COC(=O)c1ccccc1)NCC1CCCO1 (stereo not given) | 24* | -2% | 46* | · | 25%
SMILES | Cycloheximide cs | NS1 function inh | Shiga inhibitor | Pf growth 96h | Pf growth 48h
O=C(Nc1cccc(F)c1)c1ccccc1 | 38* | -116% | 79* | 169% | 47%
Cc1ccc2nc(-c3cccc(NC(=O)c4ccc5c(c4)OCCO5)c3)oc2c1 | 20* | -3% | 34 | 6% | 138%
Cc1cc(C)n2nc(C(=O)N/N=C/c3cccs3)nc2n1 | 8 | -1% | 17 | 19% | 6%
CCOC(=O)C1CCCN(c2ncnc3c2cnn3-c2ccc(Cl)cc2)C1 (stereo not given) | 17* | -82% | 24 | ? | ?
C/C(=N\OCC(=O)Nc1ccccc1C(C)(C)C)c1ccc2c(c1)OCCO2 | -1 | -16% | -4 | ? | 9.3µM*
Cn1nc([N+](=O)[O-])nc1Sc1nnnn1-c1ccc(C(=O)O)cc1 | 0 | 0% | -1 | 27% | ?
Cc1c(C)c2cccnc2c2ncccc12 | · | · | · | ? | 1.9µM*
COc1cccc(NC(=O)CSc2nccn2-c2cccc(OC)c2)c1 | -2 | -43% | 26 | 12µM* | 3%
C/C(=N\Nc1nc(-c2ccccc2)cs1)c1cccs1 | 75* | 12% | 118* | -15% | 55%
Cc1ccc(NC(=O)Cn2nnc(C(=O)Nc3ccc(C)c(C)c3)c2N)cc1 | 15* | 9% | 4 | 9.3µM* | 7%
CCOc1ccc(S(=O)(=O)N2CCC(C(=O)NCCc3ccccc3)CC2)cc1 | -3 | 17% | -2 | 23% | -9%
COc1ccc(OCc2cc(C(=O)NC(C)Cc3cnccn3)no2)c(Cl)c1 (stereo not given) | 31* | 5% | 72* | ? | -3%
CCn1ncc(C2=NOC(C(=O)Nc3cnn(C45CC6CC(CC(C6)C4)C5)c3)C2)c1C (stereo not given) | -2 | 8% | -7 | 0% | 5.9µM*
COC(=O)c1cc(C(=O)Nc2cc(C)ccn2)cc([N+](=O)[O-])c1 | 13 | -1% | 35* | 4% | -9%
O=C(/C=C/c1ccccc1)NCCO | · | · | · | -1% | 8%
CCOC(=O)c1ccc(NC(=S)Nc2ccc(Cl)cn2)cc1 | -1 | 1% | -4 | -16% | 87%
CCOC(=O)c1c[nH]c2ccc3ccccc3c2c1=O | 1 | -17% | 19 | 4.7µM* | ?
COCCNC(=O)C(=O)NNC(=O)CCc1ccccc1 | 6 | 2% | -18 | 44% | 18%
Fc1cccc(/C=N/Nc2nccnc2Cl)c1 | 48* | -17% | 98* | 245% | 155%
C=C(C)c1cccc(C(C)(C)NC(=O)N2CCOCC2)c1 | -3 | -10% | -3 | · | -5%
COCC(C)N1CC(O)=C(c2nc(-c3ccc(Cl)cc3)cs2)C1=N (stereo not given) | -1 | 3% | -18 | -30% | 11%
CCOC(=O)[C@H]1[C@H]2COc3ccc(Cl)cc3[C@@H]2N2C(=O)CN(Cc3ccc(OC)cc3)C(=O)[C@@]12C | · | · | · | 6.6µM* | 7.4µM*
COc1ccc(Nc2cc(C)nc3ncnn23)c(OC)c1 | -3 | ? | -5 | 2.9µM* | ·
O=C(CCN1C(=O)/C(=C/c2cccs2)SC1=S)Nc1ccccn1 | 10 | · | -4 | ? | ?
Oc1ccccc1CN1CCN(C(O)(c2ccccc2)c2ccccc2)CC1 | -1 | 1% | -12 | 5.2µM* | 5.9µM*
Oc1cc(Nc2ccncc2)cc2cccnc12 | · | · | · | ? | 12µM*
O=C(/C=C/c1ccco1)Nc1ccc(F)cc1 | · | · | · | 159% | 88%
Cc1cc(N2CCCC2)ccc1NC(=O)CN1C(=O)NC2(CCCCC2)C1=O | · | · | · | 16% | -17%
Cc1ccccc1OCCNC(=O)/C=C/c1ccccc1 | 19 | -39% | 24* | 188% | -9%
COC(=O)C1=C(C)NC(C)=C(C(=O)OC)C1c1ccc(-c2cccc([N+](=O)[O-])c2)o1 | 5 | 5% | -7 | ? | ?
